# Measurements reported in PubChem BioAssay AID1347416 (National Center for Advancing Translational Sciences (NCATS), 2020).
# Hit rate of the full screen: of about 4,100 compounds, about 1,600 (39%) were called active. Roughly 25% stayed inconclusive and do not appear here. The call rests on the fitted dose curve; in most records, active means well fitted inhibition curve with a large enough effect; inconclusive means small, poorly fitted or top-dose-only effect; inactive means no such curve, though single readings can be large or run the other way. The list shows a part of the results. A call without a number means that no potency is given here.
# Assay: qHTS Validation assay for Inhibitors of Plasmodium falciparum Dd2 growth in vitro; further: nearly all actives have a fitted effect of over 70% in size
# Conditions: P. falciparum Dd2 in RBCs, SYBR Green growth, 72 h; series mostly up to 28.7 µM
# Text: Malaria, a parasitic disease spread to humans through the bite of a Plasmodium infected Anopheles mosquito, continues to be a global health burden affecting millions of people, with an estimated 228 million cases and 405,000 deaths in 2018. Concerns about safety and limitations of current antimalarial treatments strongly emphasize the need to develop new therapeutic options. The scarce number of chemotypes and validated drug targets with efficacy against the liver stage, have hindered development of new antimalarials. To address this, a chemoprophylactic drug discovery effort was conducted through a combined phenotypic high-throughput asexual blood stage and liver stage screen, providing a robust foundation to identify liver-stage active lead chemotypes. Compounds were initially screened against Plasmodium falciparum Dd2 strain parasites using a in vitro SYBRGreen-1 based 72 hr proliferation assay to identify novel chemotypes to advance to liver stage assays. NIH/NCATS Early Translation Branch Assay Submitter (PI): Anton Simeonov Ph.D.
# […] Assay Protocol: PROTOCOL TABLE (as described by Inglese et al., 2007) SEQUENCE No. (e.g., 1, 2, 3, etc.); PARAMETER (e.g., Cells, Incubation, Reagent, etc.); VALUE; DESCRIPTION SEQUENCE, Parameter, Description 1; Reagent; 3 uL complete malaria growth medium, 1536 TC treated Black clear bottom plate 2; Controls; 23 nL positive control artesunate (300 nM final) to column 1; Neutral control DMSO to columns 2-4 3; Compound; 23 nL of compounds in dose response concentration (29 uM to 0.5 nM final) 4; Reagent; 5 uL malaria infected red blood cells (2.5% hematocrit final, 0.3% parasitemia 5; Time; 72 hours at 37C (5% O2, 5% CO2, 90% N2; 95% Rh) 6; Reagent; 2 uL lysis buffer/SYBRGreen-1, 25 sec shake immediately following dispense 7; Time; ~16 hours at 37C (5% O2, 5% CO2, 90% N2; 95% Rh) 8; Detector; EnVision (PerkinElmer) bottom read at 485/14nm excitation and 535/25 nm emission NOTES (numbers refer to sequence above): 1; Complete Malaria Growth Media: 1X RPMI-1640 w/L-glutamine, 5.5g/L Albumax II, 367 uM Hypoxanthine, 25 mM HEPES, 0.25% Sodium Bicarbonate, 35 uM Gentamicin sulfate 2; Controls were added using the Kalypsis Pintool (Wako USA) equipped with 1536 pinhead 3; Compounds were added in a 7-point, titration with a high final concentration of 29 uM by Pintool from seven inter-plate titrations of library plates and two DMSO control plates at the beginning and end (see Yasgar et al., 2008). 4; Red blood cells infected with Plasmodium falciparum Dd2 parasites were used. 6; Lysis buffer: 20 mM Tris-HCl, 10 mM EDTA, 0.16% Saponin, 1.6% Triton-X, 10X SYBR Green. REFERENCE: Inglese J, Shamu CE, Guy RK. 2007. Reporting data from high-throughput screening of small-molecule libraries. Nat Chem Biol. doi:10.1038/nchembio0807-438 Yasgar A, Shinn P, Jadhav A, Auld D, Michael S, Zheng W, Austin CP, Inglese J, Simeonov A. 2008. Compound Management for Quantitative High-Throughput Screening. J Lab Autom 13:79-89. doi:10.1016/j.jala.2007.12.004
# Potency means the concentration at half of the fitted maximal effect.
row,SMILES,Potency
1,Cc1ccc(C)c(C(=O)Nc2ccncc2)c1,inactive
2,COCC(=O)N[C@H]1C[C@@H](CO)N(Cc2cn[nH]c2-c2ccccc2)C1,inactive
3,Cc1ccc(CNCc2cc3c(C(C)(C)C)nn(-c4ccccc4)c3[nH]c2=O)cc1,0.266 µM (active)
4,CC(=O)N1CCC([C@@H]2CN(C3CCN(CC(C)C)CC3)C[C@H]2CO)CC1,inactive
5,CC1=C(CC(=O)c2ccc(Cl)cc2)C(=O)c2ccccc2C1=O,0.211 µM (active)
6,COc1ccc(Cl)cc1C(=O)NCc1nnc2c(-c3nc(C(C)C)no3)cccn12,inactive
7,NCCc1cccc(CN2CCCC(COc3ccccc3F)C2)c1 (stereo not drawn),2.66 µM (active)
8,CC(C)c1ccc(N2CC(C(=O)NCc3cncn3C3CC3)CC2=O)cc1 (stereo not drawn),inactive
9,Cc1cc(C(=O)Nc2cnn(Cc3ccc(Cl)cc3Cl)c2)no1,9.44 µM (active)
10,CNC(=O)[C@@H]1CN(C(=O)c2cc(OC)cc(OC)c2)C[C@H]1COC,inactive
11,Cc1ccc(CN2CCc3nc(C(=O)Nc4cccnc4)oc3CC2)o1,inactive
12,Cc1ccc(CCNC(=O)C2CCN(C(=O)c3cc4c(=O)[nH]c(C)cn4n3)CC2)cc1,inactive
13,CN1CCC(NCCC(c2ccc(F)cc2)c2ccc(Cl)cc2)CC1 (stereo not drawn),4.22 µM (active)
14,Cc1ccc(-c2cc(C(F)F)n3ncc(C(=O)N4CCCCC4c4cccnc4)c3n2)cc1 (stereo not drawn),2.37 µM (active)
15,CC1=C[C@@H](CN2CCC(C)CC2)[C@H](C(C)C)C[C@H]1Cc1nnc(-c2cccnc2)o1,15.3 µM (active)
16,COc1ccc(CCc2nc3nccc(-c4ccc5c(c4)OCCCO5)n3n2)cc1OC,inactive
17,CCOc1ccc(C(=O)Nc2cccc(-c3nnc4n3CCCC4)c2)cc1,inactive
18,COc1cccc(CCC(=O)NC2CCN(C(=O)c3cc4c(=O)[nH]c(C)cn4n3)CC2)c1,inactive
19,O=C(O)/C=C/c1cccc(NC(=O)c2ccc(Cl)cc2)c1,inactive
20,NC(=O)c1ccccc1OCC(=O)N1CC(CNC(=O)Nc2ccccc2)C2(C1)CN(c1ccccc1)C2 (stereo not drawn),inactive
21,COc1ccc(-c2ccc3ncc(Nc4ccncc4)n3n2)cc1OC,4.85 µM (active)
22,CNC(=O)[C@H]1C[C@H](Oc2ccccc2)CN1C(=O)CCc1nc2ccccc2[nH]1,inactive
23,COc1ccccc1CN(C)C1CCCc2ccccc21 (stereo not drawn),inactive
24,O=C(Nc1ccc(F)cc1)Nc1nnc(SCC(=O)N2CCCCC2)s1,inactive
25,Cc1oc2ccc(O)c(CN(C)Cc3ccccc3)c2c1C(=O)Nc1ccccc1,2.37 µM (active)

row,SMILES,Potency
1,O=C(NC(c1ccccc1)c1cc(Cl)c2cccnc2c1O)c1cccnc1 (stereo not drawn),7.5 µM (active)
2,CCOC(=O)C1(Cc2ccccc2C(F)(F)F)CCNCC1,inactive
3,COCC(=O)N[C@@H]1CN(C(=O)Cc2cccc(OC)c2)CC[C@@H]1c1nc(C)no1,inactive
4,O=C(NCCCN1CCCC1)c1ccc2c(c1)N(S(=O)(=O)c1ccccc1F)CC2,9.44 µM (active)
5,CN1C(=O)CC(C(=O)O)C12CCN(Cc1cccc(C(=O)O)n1)CC2 (stereo not drawn),inactive
6,CC1CCCN(Cc2c(O)ccc3c(=O)c(-c4ccc(Cl)cc4)c(C(F)(F)F)oc23)C1 (stereo not drawn),0.842 µM (active)
7,Cc1ccc(-c2cc(C(F)(F)F)n3ncc(C(=O)N4CCCCC4c4cccnc4)c3n2)cc1 (stereo not drawn),1.88 µM (active)
8,O=C1Nc2ccccc2C12Nc1ccccc1-c1nc3ccccc3n12 (stereo not drawn),6.68 µM (active)
9,Cc1cc(NC(=O)CSc2ccc3nnc(-c4cccc(F)c4)n3n2)no1,5.96 µM (active)
10,CCOc1cc(C(=O)Nc2nnc(CC)s2)ccc1OCC(=O)N1CCOCC1,inactive
11,Cc1ccc(NC(=O)CCSc2nc(-c3ccco3)cc(C(F)(F)F)n2)cc1F,inactive
12,Cc1cn2nc(C(=O)Nc3ccc4c(c3)OCCO4)cc2c(N(C)Cc2ccccc2)n1,inactive
13,CCCCCCSc1ccc([C@H]2N[C@@](Cc3ccccc3)(C(=O)OC)[C@H]3C(=O)N(CC)C(=O)[C@@H]23)cc1,3.35 µM (active)
14,CC1(C)C(=O)N(CC2CCOCC2)[C@H]2CN(Cc3ccccc3O)C[C@H]2[S+]1(=O)[O-],inactive
15,CCc1noc(-c2cccn3c(CNC(=O)c4cccc(N(C)C)c4)nnc23)n1,inactive
16,Cc1ccc(C2Cn3nnc(-c4noc(-c5nn(C)c6ccccc56)n4)c3CO2)cc1 (stereo not drawn),inactive
17,Cc1cccc(Cn2nnc3c2C(=O)c2ccccc2C3=O)c1,inactive
18,COc1ccc(-n2ccnc2SCC(=O)NO)cc1,inactive
19,COc1ccc(-n2nc(C3CCN(Cc4ccc(C(F)(F)F)cc4)CC3)[nH]c2=O)cc1,inactive
20,Cc1cn2nc(C(=O)N3CCC(C(=O)NCc4cccnc4)CC3)cc2c(=O)[nH]1,inactive
21,N=c1n(CCN2CCCCC2)c2ccccc2n1CC(O)COc1ccc(Cl)cc1Cl (stereo not drawn),4.22 µM (active)
22,CCN(CC)CCCNC(=O)c1nn(-c2ccc(OC)c(Cl)c2)c(=O)c2c1c1ccccc1n2C,10.6 µM (active)
23,O=C(c1nnc(COc2ccc(OC(F)(F)F)cc2)n1-c1ccccc1)N1CCC[C@@H]1C(c1ccccc1)c1ccccc1,8.41 µM (active)
24,CSc1cccc(NC(=O)Cn2c(-c3ccc(F)cc3)nc(C)c(CCO)c2=O)c1,13.3 µM (active)
25,CC1CCCN(Cc2c(O)ccc3c(=O)c(-c4ccc(Cl)cc4)coc23)C1 (stereo not drawn),1.88 µM (active)

row,SMILES,Potency
1,Cc1cc(NC(=O)c2cc(-c3ccco3)on2)nn1Cc1ccc(Cl)cc1,8.41 µM (active)
2,c1ccc2c(NCCc3c[nH]c4ccccc34)c3ccccc3nc2c1,1.88 µM (active)
3,Clc1ccc(Cn2ncc3c(N4CCOCC4)ncnc32)cc1,inactive
4,O=C(c1ccco1)N1CCC(Oc2ccccc2-c2nc(-c3ccccc3)no2)C1 (stereo not drawn),inactive
5,COC(=O)c1ccc2nc(C[C@@H]3C[C@@H](C(C)C)[C@H](CNC4CCCCC4)C=C3C)[nH]c2c1,8.41 µM (active)
6,CN1CCN(C(=O)C2(N(C)CCc3ccccc3)Cc3ccccc3C2)CC1,2.66 µM (active)
7,CCN(CC)C(=O)c1sc(NC(=O)C(C)Sc2nc(-c3ccccc3)cc(C(F)(F)F)n2)c(C(=O)OC)c1C (stereo not drawn),0.596 µM (active)
8,Cc1ccc(Cc2nc3ccccc3nc2SCC(=O)N2CCN(c3ccccc3)CC2)cc1,inactive
9,Cc1cc(/C(N)=N/OC(=O)c2ccccc2Cl)no1,inactive
10,COc1ccc(-c2cnc([C@@H]3COCCN3Cc3ccccc3O)[nH]2)cc1,17.2 µM (active)
11,Cn1nc(-c2nncn2CC2CC2)c2c1CCN(C(=O)c1nn(C)c3ccccc13)C2,inactive
12,COC(=O)c1cc(C(=O)c2ccc(Cl)cc2Cl)cn1C,13.3 µM (active)
13,COc1ccc(C(=O)c2nccc3cc(OC)c(OC)cc23)cc1OC,inactive
14,Cc1ccccc1NC(=O)c1c(NC(=O)c2ccco2)sc2c1CCC(C(C)(C)C)C2 (stereo not drawn),13.3 µM (active)
15,O=C(c1ccccc1OCC1CCCN(Cc2ccncc2F)C1)N1CCCCC1 (stereo not drawn),10.6 µM (active)
16,Cc1c(CN2CCN(CC(C)(C)C)C(CCO)C2)[nH]c2ccccc12 (stereo not drawn),9.44 µM (active)
17,CCCCCCSc1ccc([C@@H]2[C@H]3C(=O)N(CC)C(=O)[C@H]3[C@]3(C(=O)OC)CCCCN23)cc1OC,15 µM (active)
18,CCOC(=O)c1c(CN(CC)CC)n(C)c2cc(Br)c(O)cc12,9.44 µM (active)
19,CC(C)(C)NC(=O)C1CCCN(C2CCN(C3Cc4ccccc4C3)CC2)C1 (stereo not drawn),inactive
20,CCC(C)(C)n1nnnc1C(c1ccccc1OC)N1CCN(C(=O)c2ccco2)CC1 (stereo not drawn),15 µM (active)
21,CCCC1=Nc2cc(C(=O)NCCCN3CCCCC3CC)ccc2Sc2ccc(C)cc21 (stereo not drawn),9.44 µM (active)
22,COc1nc2c(cc1CNC(=O)C(C)(C)OC)C(=O)N(CCc1ccccn1)C2,inactive
23,CCCCCCCn1c(NC(=O)CC)nc2ccccc21,16.8 µM (active)
24,Cn1cc(C(=O)NCCN2CCN(c3cccc(Cl)c3)CC2)c2c3ccccc3n(C)c2c1=O,4.73 µM (active)
25,Brc1c(C[n+]2ccccc2)nc2ccccn12,inactive

row,SMILES,Potency
1,CC(=O)SC1CC(=O)N(c2c(C)cccc2C)C1=O (stereo not drawn),inactive
2,CCN(CC)CCn1c(=N)n(CC(O)COc2ccccc2C)c2ccccc21 (stereo not drawn),3.35 µM (active)
3,COCCN1C(=O)CCc2cc(NC(=O)c3ccc4c(c3)OCO4)ccc21,inactive
4,O=C1Cc2cc(S(=O)(=O)N3CCN(c4cccc(Cl)c4)CC3)ccc2N1,inactive
5,COc1ccc(C(=O)NCCn2ccn3nc(-c4cc(C)ccc4C)cc3c2=O)cc1OC,inactive
6,O=C(NCc1ccc(C(F)(F)F)cc1F)[C@H]1CCC[C@@H](O)C1,inactive
7,c1ccc(-c2nc(NCc3ccco3)c3ccccc3n2)nc1,5.96 µM (active)
8,S=C(NCc1ccccc1)N1CCn2cccc2C1c1cccnc1 (stereo not drawn),9.44 µM (active)
9,Cc1cn(-c2cc(C(=O)Nc3ccc(C)c(NC(=O)C(=O)c4c[nH]c5ccccc45)c3)cc(C(F)(F)F)c2)cn1,2.11 µM (active)
10,CNC(=O)[C@H]1C[C@H](Oc2ccccc2)CN1Cc1c[nH]c2ccc(OC)cc12,inactive
11,CCC(C(=O)Nc1nc(C)c(C)s1)c1ccccc1 (stereo not drawn),inactive
12,NC(=O)c1cccc(-c2ncc3c(n2)OCCN(Cc2ccc(F)cc2F)C3=O)c1,inactive
13,COc1ccccc1CN1CCn2c(nn(-c3ccc([N+](=O)[O-])cc3)c2=O)C1,5.96 µM (active)
14,CN1CCOc2c(C(=O)NCCc3cnc[nH]3)cc(-c3ccc(N4CCOCC4)cc3)cc21,inactive
15,COc1ccc(-c2cn3c(n2)sc2cc(C(=O)NCCCN4CCCCC4)ccc23)cc1,4.73 µM (active)
16,CC(=O)NCCc1ncc(C)n1C1CCCCCC1,inactive
17,Cc1cc(C)c(Cn2c(=O)n(CCCCC(=O)NCc3ccccc3Cl)c(=O)c3ccccc32)c(C)c1,inactive
18,COc1ccc(NC(=O)c2cc3n(n2)CC(c2ccc(Cl)cc2)OC3)cc1Cl (stereo not drawn),inactive
19,O=C(Cn1cccc1-c1nc(-c2ccc(F)cc2)no1)NCCc1ccccc1,inactive
20,CN(C)C(=O)c1ccc(OC2CCN(C(=O)c3cccs3)CC2)nc1,inactive
21,Cc1ccc(Cn2c(C3CCN(C(=O)c4ccc(C(F)(F)F)cc4)CC3)n[nH]c2=O)cc1,inactive
22,C/C(=N\NC(=O)c1cccc(Br)c1)c1ccccn1,4.73 µM (active)
23,Cc1cccc(Nc2cc(C)c3c(O)cccc3n2)c1C,4.73 µM (active)
